Compound activity deposited in PubChem BioAssay by National Center for Advancing Translational Sciences (NCATS).
Pf Dd2 growth: blocks in vitro growth of P. falciparum Dd2; 4.3% of 120,000 active; Potency, µM (titrated, usually from 28.9 µM), for inactives: at the highest dose activity, negative = inhibition, hits mostly inhibitors; P. falciparum Dd2 growth, SYBR Green, 72 h; AID 1347417; active = well fitted inhibition curve with a large enough effect;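 also: plate controls were DMSO vehicle for no effect and reference drug for full effect; nearly all actives have a fitted effect of over 65% in size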
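Readout: SYBR Green fluorescence, 485 nm excitation, 535 nm emission, after ~16 h lysis at 37C. Before that, Dd2-infected red cells (2.5% hematocrit) grew 72 h with compound, 29 uM top final concentration.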
Starred values were filed as active, the others as inactive; [ ] = remark or other dose. Many of the other results were omitted from the sample, so hits are more common in it than they were. Potency is read from the fitted curve at half-maximal effect.

CN(C)Cc1ccc(-c2cc3c(ccn3Cc3cccnc3)c(C3=CCOCC3)n2)cc1 was read as Pf Dd2 growth -12.4%[44.1 µM].
CCNC(=O)O[C@@H]1CO[C@H]2[C@@H]1OC[C@@H]2NS(=O)(=O)c1ccccc1C#N was read as Pf Dd2 growth 10.7%[44.1 µM].
C[C@]1(CO)[C@H]2Cc3sc(NC(=O)c4ccco4)nc3[C@@H](CC(=O)NC3CC3)[C@]2(C)CC[C@H]1O was read as Pf Dd2 growth -12.9%.
`O=C(CC1=C2CCCCC2NC1=O)Nc1cccc(F)c1` (stereo not drawn) gave Pf Dd2 growth 4.7%.
CCc1cccc(NC(=O)Cn2c(N(C)Cc3ccccc3)nc(C)cc2=O)c1 was read as Pf Dd2 growth inactive.
`O=C1CCN(C(=O)c2ccccc2)CCCC(C(=O)NCCCc2ccccc2)CCN1` (stereo not drawn) gave Pf Dd2 growth inactive.
Screening CC(C)Cc1cc(C(=O)N2CCc3[nH]nc(-c4ccccc4)c3C2)nc(=O)[nH]1 returned Pf Dd2 growth -12.3%.
Screening Cc1cc(C(F)(F)F)nc(CCNc2cc(C3CC(N)C3)nc(N)n2)n1 (stereo not drawn) returned Pf Dd2 growth -21.0%.
Screening CCN1CCN(CCCNC(=O)c2cnn(-c3ccc(C)cc3)c2C2CCN(C(=O)OC(C)(C)C)CC2)CC1 returned Pf Dd2 growth -3.8%.
CCc1ccc(C(=O)N2CCC(Cc3nc(-c4ccc(F)cc4)no3)CC2)cc1 was read as Pf Dd2 growth inactive.
Cc1ccc(-c2cn3c(n2)CO[C@@H](CNCc2ccc(Cl)cc2)C3)cc1 was read as Pf Dd2 growth inactive.
For O=C1CCC2(CCN(c3nc4ccccc4s3)CC2)CN1Cc1cccnc1 the results were Pf Dd2 growth -22.9%.
CCCCOc1cccc(C(=O)N(Cc2cccs2)c2ccc(OC)cc2)c1 was read as Pf Dd2 growth 0.316µM*.
COCc1cc(=O)n(CC(=O)Nc2cccc(F)c2)c(N2CCOCC2)n1 was read as Pf Dd2 growth inactive.
For Cc1cc(C(=O)N2C[C@H]3CN(C4CCOCC4)C[C@@]3(C(=O)O)C2)n[nH]1 the results were Pf Dd2 growth 6.7%.
Screening Cc1nc(-c2cnccn2)n(CC(=O)Nc2ccc(F)c(Cl)c2)c(=O)c1C returned Pf Dd2 growth -27.8%.
Screening C[C@@H](NC(=O)C1=C[C@@H](NC(=O)Nc2ccc(OC(F)(F)F)cc2)[C@@H](O)[C@H](O)C1)C(N)=O returned Pf Dd2 growth 18.9%.
COc1ccc(CN2CC[C@H](c3nc4ccc(C)cc4[nH]3)C2)cc1 was read as Pf Dd2 growth inactive.
`NS(=O)(=O)CCCC(=O)N1C[C@@H](C(=O)O)[C@H](c2cccc(F)c2)C1` gave Pf Dd2 growth -16.3%.
Screening COc1ccc(NC(=O)Cn2c(-c3ccccc3)nc(C)c(CCO)c2=O)cc1Cl returned Pf Dd2 growth inactive.
Screening Cc1ncc(-c2ccccc2)[nH]1 returned Pf Dd2 growth -4.6%[76.6 µM].
`O=C(NC[C@H]1C[C@@H]2CCN1C[C@@H]2CN1CCCCC1)c1ccc2c(c1)OCO2` gave Pf Dd2 growth -13.1%[44.1 µM].
`Cc1ncoc1C(=O)N1CCC(c2noc(-c3ccccc3)n2)C1` (stereo not drawn) gave Pf Dd2 growth inactive[5.79 µM].
Screening COc1ccccc1N1CCN(C(=O)Nc2cn(CC(C)C)c(=O)c3ccccc23)CC1 returned Pf Dd2 growth 44.8%[5.79 µM].
O=C1CCN(S(=O)(=O)c2ccccc2)CCCN(C(=O)c2ccco2)CCN1 was read as Pf Dd2 growth -4.6%.
Screening Cc1cnn(CCC(=O)N[C@@H]2CN(Cc3ccccc3)C[C@H]2CO)c1 returned Pf Dd2 growth -24.7%.
`Cc1cccc(C)c1NC(=O)c1cccc(CN2CCCC2C)c1` (stereo not drawn) gave Pf Dd2 growth 10µM*.
`COC(=O)[C@@H]1Cc2c([nH]c3ccccc23)[C@H]2C[C@@H](NCc3cccnc3)C[C@@H](c3ccc(F)c(F)c3)N21` gave Pf Dd2 growth -11.6%.
`CNC(=O)N1CCCC(n2c(C)cnc2-c2ccncc2)C1` (stereo not drawn) gave Pf Dd2 growth 27.4%.
`CC(C)C(=O)N1CCC2(CCCCO2)CC1` gave Pf Dd2 growth -18.7%.
Screening CS(=O)(=O)N1C[C@H]2CCN(Cc3ccccc3C#N)C[C@H]21 returned Pf Dd2 growth 11.5%.
Screening CCCCN(CC)CCCNC(=O)c1cn(CC(C)C)c(=O)c2c1c1ccccc1n2C returned Pf Dd2 growth 7.08µM*.
`Cc1sc2cc(C(=O)NCc3cccnc3)[nH]c2c1CN1CCCCC1` gave Pf Dd2 growth inactive.
Screening CNC(=O)CCn1ncc2cc(OC3CCc4cccc(-c5ccccc5)c43)ccc21 (stereo not drawn) returned Pf Dd2 growth 2.82µM*.
`O=C(Cc1ccc(F)cc1)N1CCC2(CC1)N=C(c1ccc(Cl)cc1)NO2` gave Pf Dd2 growth inactive.
O=S(=O)(c1ccccc1)N1CCCC(c2nc(CCOCC3CCCC3)no2)C1 (stereo not drawn) was read as Pf Dd2 growth inactive.
`COc1cc2c(cc1OC)C(CNC(=O)c1ccc(C)cc1)N(C(=O)NC(C)C)CC2` (stereo not drawn) gave Pf Dd2 growth -1.8%.
c1ccc(-c2nc(NCc3cc4n(n3)CCCNC4)c3ccccc3n2)cc1 was read as Pf Dd2 growth 7.94µM*.
Screening Cc1cc(C)c(S(=O)(=O)NCCn2c(C)cnc2C2CC2)c(C)c1 returned Pf Dd2 growth 11.2µM*.
`CN1CC(=O)N(c2ccccc2F)Cc2c1ncnc2N1CCC(O)CC1` gave Pf Dd2 growth 32.9%.
`CC(=O)NC[C@H]1COCc2nc3cc(F)ccc3n21` gave Pf Dd2 growth 18.0%[44.1 µM].
Screening CCOc1cc(C(=O)Nc2ccc(-c3cn4cccnc4n3)cc2)cc(OCC)c1OCC returned Pf Dd2 growth -17.3%.
For Cc1ccn2c(=O)c(C(=O)NCc3ccccc3Cl)c(O)nc2c1 the results were Pf Dd2 growth 37.6%.
For CCCC1=Nc2cc(C(=O)NC3CCCCC3)ccc2Sc2ccc(C)cc21 the results were Pf Dd2 growth 10µM*.
`O=C(CCc1cc2ccccc2[nH]c1=O)NCCN1CCc2ccccc2C1` gave Pf Dd2 growth 3.16µM*.
`CCOC(=O)c1c(C)sc(-c2c(-c3ccc4c(c3)OCCO4)[nH]c3c2c(=O)n(C)c(=O)n3C)c1O` gave Pf Dd2 growth 8.91µM*.
O=C(Nc1ccccc1)N1Cc2[nH]cnc2C[C@H]1c1nc(-c2ccc(Cl)cc2)no1 was read as Pf Dd2 growth inactive.
For COCC(=O)Nc1ccc(-c2noc([C@@H]3CCCN3Cc3ccc(S(C)(=O)=O)cc3)n2)cn1 the results were Pf Dd2 growth -25.8%.
For O=C(Cc1ccccc1Cl)N1CCC[C@H]1c1nc(-c2ccc(F)cc2)no1 the results were Pf Dd2 growth 19.1%.
